Screening results (PubChem BioAssay)
L3MBTL1 block = inhibitors of human L3MBTL1. Q9Y468. AlphaScreen L3MBTL1–H3K9me1 peptide binding. Potency, µM (top dose mostly 57.1 µM), inactives show at the top dose activity, negative = inhibition, usual class: inhibitors. actives 0.66% (n = 230,000); further: on the % scale 0 is the no-effect control and ±100 the full control effect; nearly all actives have a fitted effect of over 60% in size
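Displacement of a biotinylated histone H3(1-15) peptide monomethylated at Lys9 (75 nM) from L3MBTL1 (50 nM) was measured by AlphaScreen after a 30 min room-temperature compound incubation; cefsulodin titration served as intraplate control.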
BAZ2B inh = blocks human BAZ2B; Q9UIF8; AlphaScreen BAZ2B-H3K14Ac peptide displacement; Potency, µM (series often up to 114 µM), inactives show at the top dose activity change, negative = inhibition, usual class: inhibitors; actives 4.4% (n = 360,000); AID 504333; further: on the % scale 0 is the no-effect control and ±100 the full control effect; nearly all actives have a fitted effect of over 60% in size
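Complex of BAZ2B and biotin-H3K14Ac (50 nM apiece) forms over 30 min at RT, then faces library compounds up to 110 uM for another 30 min; AlphaScreen beads added, 20 min dark incubation, luminescence read.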
Sfp inh = Sfp phosphopantetheinyl transferase inhibition; Q9F4F7; Biochemical Sfp PPTase activity, qHTS; Potency, µM, for inactives: largest response in the series, negative = inhibition, most hits filed as inhibitors; actives 3.5% (n = 310,000);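 further: the enzyme is Sfp with the accession as filed and its product quenches rhodamine fluorescence; 0% = enzyme reaction without inhibitor and -100% = no enzyme wells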
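Fluorescence-quenching assay: 15 nM Sfp-PPTase preincubated 15 min at room temperature with compound, then 5 uM rhodamine-CoA and 12.5 uM BHQ-2-labelled YbbR peptide added. Fluorescence (ex 525/em 598 nm) read at start and after 30 min; difference gives rate.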
JMJD2A Tudor inh = inhibitors of human JMJD2A Tudor domain; O75164; AlphaScreen JMJD2A-Tudor / H3K4me3 peptide binding; Potency, µM (doses to about 114 µM), for inactives: at the highest dose activity change, negative = inhibition, hits mostly inhibitors; actives 4.4% (n = 390,000); further: on the % scale 0 is the no-effect control and ±100 the full control effect; nearly all actives have a fitted effect of over 50% in size
Target sequence (O75164 whole entry, looked up, the tested form may be a part): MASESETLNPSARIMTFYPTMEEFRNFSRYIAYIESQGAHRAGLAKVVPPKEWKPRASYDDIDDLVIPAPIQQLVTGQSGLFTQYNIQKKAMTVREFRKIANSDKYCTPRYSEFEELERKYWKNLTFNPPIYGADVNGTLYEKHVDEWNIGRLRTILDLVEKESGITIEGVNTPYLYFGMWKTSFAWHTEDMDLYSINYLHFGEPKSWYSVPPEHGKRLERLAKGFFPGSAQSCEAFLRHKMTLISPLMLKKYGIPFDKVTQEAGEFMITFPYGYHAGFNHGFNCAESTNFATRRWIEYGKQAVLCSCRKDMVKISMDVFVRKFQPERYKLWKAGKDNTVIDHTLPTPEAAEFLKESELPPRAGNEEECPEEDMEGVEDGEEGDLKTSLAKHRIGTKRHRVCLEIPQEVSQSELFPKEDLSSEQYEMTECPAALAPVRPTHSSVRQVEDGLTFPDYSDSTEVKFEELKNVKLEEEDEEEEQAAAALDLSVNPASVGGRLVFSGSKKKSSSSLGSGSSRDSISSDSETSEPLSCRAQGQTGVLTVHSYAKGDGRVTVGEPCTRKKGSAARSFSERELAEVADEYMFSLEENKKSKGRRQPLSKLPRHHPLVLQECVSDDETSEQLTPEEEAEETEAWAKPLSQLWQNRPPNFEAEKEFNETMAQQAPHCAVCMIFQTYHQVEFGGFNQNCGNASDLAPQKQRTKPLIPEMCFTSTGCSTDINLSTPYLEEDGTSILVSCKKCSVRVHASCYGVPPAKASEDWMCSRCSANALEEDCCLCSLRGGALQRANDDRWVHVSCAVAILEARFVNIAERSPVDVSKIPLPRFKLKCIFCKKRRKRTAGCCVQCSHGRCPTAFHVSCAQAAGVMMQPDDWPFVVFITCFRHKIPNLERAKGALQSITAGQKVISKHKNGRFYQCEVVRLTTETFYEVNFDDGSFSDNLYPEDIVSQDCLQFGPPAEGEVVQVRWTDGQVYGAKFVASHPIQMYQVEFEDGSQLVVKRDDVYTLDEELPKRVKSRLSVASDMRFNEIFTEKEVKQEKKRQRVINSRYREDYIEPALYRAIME
G9a inh = blocks human histone lysine methyltransferase G9a; Q96KQ7; G9a H3K9 monomethylation, AlphaScreen, 2 h; actives 8.8% (n = 350,000); Potency, µM (series often up to 102 µM), for inactives: at the top dose activity, negative = inhibition, usual class: inhibitors; further: on the % scale 0 is the no-effect control and ±100 the full control effect; nearly all actives have a fitted effect of over 75% in size
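Quantitative HTS format: methyltransferase activity on a biotin-tagged H3K9 peptide is measured by AlphaScreen, using a rabbit anti-monomethyl-H3K9 antibody with streptavidin donor and anti-IgG acceptor beads. Final levels are 20 nM enzyme, 500 nM peptide, 20 uM SAM; 2 h RT.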
HP1b binding inh = blocks HP1-beta chromodomain binding to methylated histone tails | P83916 | AlphaScreen HP1-beta / biotin-H3K9me3 peptide binding | Potency, µM (series often up to 114 µM), without a hit: top-dose activity change, negative = inhibition, actives largely listed as inhibitors | actives 0.56% (n = 390,000); further: nearly all actives have a fitted effect of over 70% in size
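Compound inhibition of the preformed complex between 50 nM HP1-beta and 50 nM biotinylated H3K9me3 peptide was read by AlphaScreen. Buffer was PBS pH 7.4 with 0.01% Tween-20. Incubations ran 30 min at room temperature, with 10 ug/mL donor/acceptor beads.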
Starred values were filed as active, the others as inactive; ? = inconclusive; nt = not tested or not shown; ! = not active in a repeat; [ ] = remark or other dose. Rows were chosen to be rich in hits. Some 12% of all compounds tested hit in one or more screens of this group. The call rests on the fitted dose curve; in most records, active means well fitted curve in the direction sought with a large enough effect; inconclusive means small, poorly fitted or top-dose-only effect, or another doubt; inactive means no such curve, though single readings can be large; an effect the other way counts as inactive or inconclusive. Potency means the concentration at half of the fitted maximal effect.

SMILES | L3MBTL1 block | BAZ2B inh | Sfp inh | JMJD2A Tudor inh | G9a inh | HP1b binding inh
Cc1cc(N=Nc2ccccc2C)ccc1N | nt | nt | nt | 39.8µM* | nt | 35.5µM*
O=C(Cc1ccccc1)N1CCN(Cc2ccc(F)cc2)CC1 | -11.3% | 79.4µM* | -23.3% | 10µM* | nt | ?
NC(Cc1ccc(Oc2cc(I)c(O)c(I)c2)c(I)c1)C(=O)O (configuration not stated) | nt | nt | -12.7% | nt | ? | nt
Cc1ccccc1N1C(=O)NC(=O)/C(=C\c2ccc3c(c2)CCCN3Cc2ccccc2)C1=O | ? | 35.5µM* | 79.4µM* | 50.1µM* | 10µM* | ?
CCOC(=O)CCN(SN(C)C(=O)Oc1cccc2c1OC(C)(C)C2)C(C)C | nt | nt | -13.2% | nt | nt | nt
O=C1NC(=S)N(c2ccc(F)cc2)C(=O)/C1=C/c1ccccc1O | nt | 0.2% | -13.8% | -2.9% | -19.2% | 30.6%
O=C(O)c1cc[c]([Hg][Cl])cc1 | 8.2% | 1.26µM* | nt | 0.891µM* | 1µM*! | ?
OC[C@@H]1CCCN2CCCC[C@@H]12 | nt | nt | 2.3% | nt | nt | nt
O=C1NC(=O)N(c2ccc(Cl)cc2)C(=O)/C1=C/c1coc2ccc(O)cc2c1=O | -17.7% | -29.6% | 44.7µM* | 100µM* | 15.8µM* | -1.3%
CC(C)=CCCC1(C)C=Cc2c(O)c3c(c(CC=C(C)C)c2O1)OC12C(=CC4CC1C(C)(C)OC2(C/C=C(/C)C(=O)O)C4O)C3=O (configuration not stated) | nt | nt | 50.1µM* | nt | nt | nt
COc1ccc(CCCc2nnc(SCC(=O)Nc3ccc(C)c(C)c3)o2)cc1 | nt | -26.4% | 1.6% | ? | 22.4µM* | 3.0%
CCCN(C(=O)c1cc2c(=O)oc3ccccc3c2s1)c1cccc(Cl)c1 | nt | 3.2% | nt | ? | -2.5%[59 µM] | 11.3%
S=c1[nH]nc(-c2ccco2)n1/N=C/c1cccs1 | -9.3% | -32.9% | -24.6% | 39.8µM* | 1.26µM* | -8.5%
CC(=O)CC(c1ccccc1[N+](=O)[O-])c1c(O)c2ccccc2oc1=O (configuration not stated) | -9.0% | -19.3% | 19.5% | -8.4% | 50.1µM* | 29.7%
O=c1c2cc([N+](=O)[O-])ccc2nc(CN2CCOCC2)n1-c1ccccc1F | -13.2% | -35.9% | 22.4µM* | nt | 2.82µM* | nt
COc1cc(CNCCc2ccc3c(c2)OCO3)cc(OC)c1OC | -0.7% | 56.2µM* | -19.1% | 0.794µM* | 5.01µM* | ?
O=C(CC[N+](=O)[O-])OCC1OC(O)C(OC(=O)CC[N+](=O)[O-])[C@@H](OC(=O)CC[N+](=O)[O-])C1OC(=O)CC[N+](=O)[O-] (some centres not stated) | nt | nt | -5.7% | nt | nt | nt
COc1ccc(OCC(=O)N2CCN(C(C)C)CC2)cc1 | ? | 56.2µM* | -19.3% | 1.41µM* | 10µM* | ?
Cc1cccc(N2C(=O)/C(=C/N3CCN(C(=O)c4ccco4)CC3)C(=O)NC2=S)c1 | 4.9% | -2.5% | ? | -18.3% | ? | 17.2%
CC(=O)N1C[C@H](O)C[C@H]1C(=O)O | 7.0% | 7.9% | nt | ? | -15.8%[59 µM] | 27.6%
CCCN(CCC)[C@@H]1CCc2ccc(O)cc2C1 | nt | nt | 8.6% | nt | ? | nt
CC(=O)N1CC2CC(C1)c1cccc(=O)n1C2 (configuration not stated) | nt | nt | 6.0% | nt | nt | nt
C=CCSc1nc2c(c(-c3ccsc3)c1C#N)CN(C)CC2 | -14.2% | -36.5% | -14.5% | -32.4% | 15.8µM* | -3.4%
Cc1ccc(-c2nnc(Nc3ccc(O)cc3)c3ccccc23)cc1S(=O)(=O)N1CCOCC1 | nt | -19.6% | nt | ? | 3.9%[59 µM] | 13.3%
CCOC(=O)c1c(-n2c(C)cc(C=C3C(=O)NC(=S)NC3=O)c2C)sc2c1CCCC2 | -10.3% | ? | 17.8µM* | ? | ? | -7.2%
SMILES | L3MBTL1 block | BAZ2B inh | Sfp inh | JMJD2A Tudor inh | G9a inh | HP1b binding inh
CCn1cc(C=C2C(=O)NC(=O)NC2=O)c2ccccc21 | nt | 1.0% | -9.3% | -22.1% | -7.5% | 16.1%[57 µM]
C/C(=C/CCC(C)[C@H]1CC[C@@]2(C)C3=C(CC[C@]12C)[C@@]1(C)CCC(=O)C(C)(C)[C@@H]1CC3)C(=O)O (some centres not stated) | 1.7% | ? | 2.6% | 63.1µM* | ? | 10.1%
Clc1ccc(C2=CCC[C@H]3CC[C@@H]2N3)cn1 | nt | nt | -15.9% | nt | nt | nt
CN(C)C(Cc1ccc(Cl)cc1)C(=O)c1ccccc1 (configuration not stated) | -4.5% | -6.3% | 4.2% | -14.9% | 44.7µM* | 12.0%
Cc1cc(C)cc(N2C(=O)NC(=O)/C(=C\c3cccn3-c3ccccc3)C2=O)c1 | 0.6% | -18.5% | -3.6% | -15.4% | ? | 17.6%
COc1cc2c(c(OC)c1OC)-c1ccc(OC)c(=O)cc1[C@H](NC(C)=O)CC2 | nt | nt | 23.2% | nt | 13.5%[21.5 µM] | nt
C/C=C1\C2C=C(C)C[C@@]1(N)c1ccc(=O)[nH]c1C2 | nt | nt | -5.9% | nt | -12.2%[2.33 µM] | nt
COc1ccc(CNC(=O)/C=C\c2ccc3[nH]cc(CCN(C)C)c3c2)cc1 | nt | nt | 12.7% | nt | nt | nt
CN(C(=O)Cc1ccccc1)[C@H](CN1CCCC1)c1ccccc1 | nt | nt | -9.4% | nt | -7.6%[59 µM] | nt
CCCCC/C=C\C/C=C\C/C=C\C/C=C\CCCC(=O)O | ? | -7.0% | 63.1µM*! | nt | 15.8µM*! | nt
CCOc1cccc(OCCOCCN2CCCC2)c1 | -1.6% | ? | -6.0% | 7.94µM* | ? | ?
O=c1[nH]c(O)c(C=Nc2ccccc2[N+](=O)[O-])c(=O)[nH]1 | ? | -3.3% | -7.5% | nt | 70.8µM* | nt
O=C1NC(=S)N(c2ccc(Br)cc2)C(=O)/C1=C/N1CCN(C(=O)c2ccco2)CC1 | -1.3% | -33.1% | -3.8% | -29.0% | 44.7µM* | 4.1%
Cc1ccccc1-n1nc(C)c2c1NC(=O)CSC2c1ccccc1C(F)(F)F (configuration not stated) | nt | -1.6% | nt | -2.3% | -10.9%[59 µM] | 29.2%
O=c1[nH]c(=S)[nH]c(O)c1/C=N/N1CCOCC1 | 10.9% | 0.1% | ? | 6.3% | 50.1µM* | 52.9%
CCOc1cc(/C=C2\C(=O)NC(=O)N(C)C2=O)cc([N+](=O)[O-])c1O | nt | -10.8% | 28.2µM* | -2.4% | 50.1µM* | 31.4%
COc1ccccc1N1CCN(C(=O)c2cc3c(-c4ccccc4F)nn(C)c3s2)CC1 | nt | nt | nt | -33.7% | ? | 14.4%
C[n+]1cc(P(=S)(c2ccccc2)c2ccccc2)n2ccccc21 | nt | nt | nt | 10.9% | nt | nt
CCOC(=O)c1cccc(N)c1 | nt | nt | 21.4% | nt | ? | nt
O=C(c1csnn1)N1CCC2(CC1)CN(Cc1ccncc1)C2 | nt | nt | -8.6% | nt | 11.6%[12.7 µM] | nt
